According to PMC5540273 (PLoS ONE, 2017):
Read-outs that look alike come from different tables or passages of the source.

Key:
AAK1 = settings: n = 1
ABL1-nonphosphorylated = settings: concentration: 1 μM, replicates: in singlicate; n = 1
ABL1-phosphorylated = settings: concentration: 1 μM, replicates: in singlicate; n = 1
ABL2 = settings: concentration: 1 μM, replicates: in singlicate; n = 1
ACVR1B = settings: concentration: 1 μM, replicates: in singlicate; n = 1
ACVR1 = settings: concentration: 1 μM, replicates: in singlicate; n = 1
ACVR2A = settings: concentration: 1 μM, replicates: in singlicate; n = 1
ACVR2B = settings: concentration: 1 μM, replicates: in singlicate; n = 1
ACVRL1 = settings: concentration: 1 μM, replicates: in singlicate; n = 1
ADCK3 = system: T1, ADCK3; settings: concentration: 1 μM, replicates: in singlicate; n = 1
T1 construct: gene CABC1

[1] = concentration: 1 μM, replicates: in singlicate
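Also: KINOMEscan kinase panel screen.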

SMILES	%Inh (AAK1; [1]) [%]	%Inh (ABL1-nonphosphorylated) [%]	%Inh (ABL1-phosphorylated) [%]	%Inh (ABL2) [%]	%Inh (ACVR1B) [%]	%Inh (ACVR1) [%]	%Inh (ACVR2A) [%]	%Inh (ACVR2B) [%]	%Inh (ACVRL1) [%]	%Inh (ADCK3) [%]	%Inh (AAK1; 1 µM) [%]
CCn1c(-c2nonc2N)nc2c(C#CC(C)(C)O)nc(OC[C@H](N)c3ccccc3)cc21 [GSK943949]	0	0	0	0	0	0	0	0	0	0	–
Oc1cc(Nc2ccnc3cc(I)ccc23)ccc1F [GW552771]	10	99.1	99.6	91.7	54	97.4	100	93.7	69	19	–
COc1ccc(Nc2nccc(N3CCC(NC(=O)Nc4cccc(OC)c4)C3)n2)cc1 (centres unmarked) [GSK1379742]	4	0	0	12	0	7	0	0	0	1	–
Nc1ncc(-c2ccc3nccc(-c4ccncc4)c3c2)cc1S(=O)(=O)N1CCOCC1 [GSK1627798]	18	0	0	13	0	0	0	0	0	49	–
O=C(Nc1n[nH]c2nc(-c3ccc(O)cc3)ccc12)C1CC1 [SB-710363]	38	88	74	0	0	74	55	50	1	0	–
COc1ccc(Nc2nccc(NCCNC(=O)c3cc4ccccc4s3)n2)cc1 [GSK1379896]	7	0	0	9	0	0	0	0	0	10	–
Cn1cc(-c2ccc3c(c2)CCN3C(=O)Cc2cccc(F)c2)c2c(N)ncnc21 [GSK2603358]	18	58	41	35	0	0	0	69	0	2	–
CCn1c(-c2nonc2N)nc2c(C#CC(C)(C)O)ncc(OCCCCN)c21.O=C(O)C(F)(F)F.O=C(O)C(F)(F)F [GSK507274]	41	0	4	11	0	3	7	0	0	26	–
CN1CCN(Cc2cccc(-c3ccc4c(Nc5ccc(Oc6ccccc6)cc5)ccnc4c3)c2)CC1 [GW578342]	10	91.6	20	23	0	0	0	0	0	8	–
Cl.c1ccc(-c2ccc3c(Nc4ccc5[nH]ccc5c4)ccnc3c2)nc1 [GW440138]	10	85	94.1	48	0	55	29	89	12	2	–
COCCOCCOc1cc2ncc3c4ccc(C#N)cc4[nH]c3c2cc1OC	92.1	70	53	2	0	0	6	0	0	29	–
Cc1ccc(S(=O)(=O)Nc2ccc(Nc3nccc(Nc4cccc5[nH]ncc45)n3)cc2)cc1 [GSK581271]	27	11	31	64	8	32	0	57	30	41	–
O=c1[nH]cc(-c2ccc(N3CCOCC3)cc2)c2sc(-c3cn[nH]c3)cc12 [GSK2276055]	23	0	0	0	0	0	2	0	0	0	–
Cl.Cl.NCC(NC(=O)c1cc(-c2ccccc2)c(-c2ccnc3[nH]ccc23)s1)c1ccccc1 (centres unmarked) [GSK1321561]	47	89	90	87	0	10	4	18	0	95.3	–
c1ccc(Oc2ccc(Nc3ccnc4cc(-c5ccc(CNCCN6CCOCC6)o5)ccc34)cc2)nc1 [GW567145]	6	78	12	6	0	8	0	14	0	2	–
CN(C)Cc1ccc(-c2ccc3c(Nc4ccc(Oc5ccccn5)cc4)ccnc3c2)o1 [GW567148]	0	89	32	18	0	0	0	38	0	0	–

SMILES	%Inh (AAK1; [1]) [%]	%Inh (ABL1-nonphosphorylated) [%]	%Inh (ABL1-phosphorylated) [%]	%Inh (ABL2) [%]	%Inh (ACVR1B) [%]	%Inh (ACVR1) [%]	%Inh (ACVR2A) [%]	%Inh (ACVR2B) [%]	%Inh (ACVRL1) [%]	%Inh (ADCK3) [%]	%Inh (AAK1; 1 µM) [%]
CC(C)c1nc(-c2cccc(NS(=O)(=O)c3c(F)cccc3F)c2F)c(-c2ccnc(Nc3ccc(N4CCOCC4)nc3)n2)s1 [GSK2008607]	0	99.8	99.3	99.4	90.5	43	0	86	11	100	–
NCCCC(NC(=O)c1cc(Br)c(-c2ccnc3[nH]ccc23)s1)c1ccccc1.O=C(O)C(F)(F)F.O=C(O)C(F)(F)F (centres unmarked) [GSK1287544]	55	0	0	23	0	0	0	0	0	20	–
COC(=O)Nc1nc2cc(Oc3ccc(NC(=O)Nc4cc(C(F)(F)F)ccc4F)cn3)ccc2[nH]1.Cl.Cl [GW681170]	51	99.1	74	82	0	0	0	0	0	2	–
COc1cccc(-c2ccc3c(NC(=O)C4CC4)n[nH]c3n2)c1 [SB-710903]	12	83	76	24	0	18	0	22	0	3	–
Nc1n[nH]c2cnc(-c3ccccc3)cc12 [SB-642124]	37	0	0	16	0	41	0	13	0	19	–
CC(C)(C)c1ccc2nccc(Nc3cccc(O)c3)c2c1 [GW856795]	0	86	85	33	0	8	26	63	0	0	–
Nc1ncnc2c1nc(-c1ccccc1)n2-c1ccccc1 [SKF-97293]	0	8	0	2	7	0	4	0	14	11	–
O=C(Nc1cccc(-c2nn3ccccc3c2-c2ccnc(Nc3cccc(F)c3)n2)c1)c1c(F)ccc(F)c1Cl [GSK357952]	0	26	0	25	0	1	16	13	18	16	–
Nc1ncc(-c2cccnc2)c2scc(-c3ccc4c(c3)CCN4C(=O)Cc3ccccc3)c12 [GSK683281]	24	94.1	54	62	0	0	0	0	3	5	–
Cc1ccc(C(=O)Nc2ccc(Nc3ccnc4cc(-c5nccs5)ccc34)cc2O)cc1.Cl [GW494702]	4	57	12	12	0	18	0	19	0	1	–
COc1cc(Nc2nccc(N3CCC(NC(=O)Nc4cccc(C(C)=O)c4)C3)n2)cc(OC)c1OC (centres unmarked) [GSK1379753]	65	0	0	17	0	0	0	100	0	0	–
CCc1ccc(-c2ccc3c(c2)-c2c(cnn2C)S(=O)(=O)N3C)cc1	0	7	0	0	14	0	5	0	17	0	–
Cc1ccc(F)c(C(=O)Nc2cccc(-c3nn4ccccc4c3-c3ccnc(Nc4cccc(F)c4)n3)c2)c1F [GSK361061]	16	26	0	62	60	23	7	43	38	0	–
CSc1cccc2c(-c3ccncn3)c(-c3ccc(F)cc3)nn12 [GW514786]	0	0	0	12	43	0	0	7	0	68	–
Cc1cccc(Nc2nc(N[C@H]3CCNC3)ncc2C(N)=O)c1.Cl [GSK2197149]	–	40	66	25	0	0	2	7	0	28	75
O=C(O)C(F)(F)F.O=C(O)C(F)(F)F.O=c1[nH]ccc2nc(N[C@@H]3CCCNC3)nc(Nc3ccc(S(=O)(=O)N4CCOCC4)cc3)c12 [GSK2177277]	91.6	47	84	46	2	91.1	29	53	9	0	–
